The record followed here is PubChem BioAssay (EPA / NIEHS).

Active and inactive are the calls of the source. How the source made its calls: active means hit-call score of the fitted dose curve at least 0.9, where 1 is the maximum; inactive means score below 0.9.

Experiment [1] in a line: BSK_CASM3C_SRB: Viability Assessment in the BioMAP Diversity Plus: CASM3C Assay (AID 2283050).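 Further: total protein by SRB staining as cytotoxicity measure in parallel cultures; cells exposed to compound for 24 h.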 The conditions noted are these: primary human coronary artery smooth muscle cells.
Read-out in experiment [2]: Thrombomodulin, THBD (gene 7056)
Description: BSK_CASM3C_Thrombomodulin: BioMAP Diversity Plus: CASM3C Assay for Thrombomodulin Biomarker Activity (AID 2283051).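 Further: thrombomodulin protein level measured by ELISA 24 h after dosing.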 To be noted: primary human coronary artery smooth muscle cells; actives raise or lower the signal.

Read-out in experiment [3]: Tissue Factor, F3 (gene 2152)
Description: BSK_CASM3C_TissueFactor: BioMAP Diversity Plus: CASM3C Assay for Tissue Factor Biomarker Activity (AID 2283052).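 Further: cell surface tissue factor protein level read by ELISA.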 To be noted: primary human coronary artery smooth muscle cells; actives raise or lower the signal.

Read-out in experiment [4]: Interferon-gamma inducible Protein 10 (IP10), CXCL10 (gene 3627)
In words: BSK_hDFCGF_IP10: BioMAP Diversity Plus: hDFCGF Assay for Interferon-gamma inducible Protein 10 (IP10) Biomarker Activity (AID 2283053). The conditions noted are these: primary human foreskin fibroblasts; actives raise or lower the signal. The essentials: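 IP-10 levels, quantified by ELISA, are taken from human foreskin fibroblast cultures 24 h after chemical treatment, with DMSO serving as negative control and baseline for bidirectional analysis.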

Read-out in experiment [5]: Urokinase-type plasminogen activator receptor (uPAR), PLAUR (gene 5329)
In words: BSK_CASM3C_uPAR: BioMAP Diversity Plus: CASM3C Assay for Urokinase-type plasminogen activator receptor (uPAR) Biomarker Activity (AID 2283054).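 Further: cell-surface uPAR protein level quantified by ELISA.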 To be noted: primary human coronary artery smooth muscle cells; actives raise or lower the signal.

Read-out in experiment [6]: Vascular cell adhesion molecule 1 (VCAM1), VCAM1 (gene 7412)
Description: BSK_CASM3C_VCAM1: BioMAP Diversity Plus: CASM3C Assay for Vascular cell adhesion molecule 1 (VCAM1) Biomarker Activity (AID 2283055).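 Further: VCAM-1 protein level quantified by ELISA on the cells.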 The conditions noted are these: primary human coronary artery smooth muscle cells; actives raise or lower the signal.

Read-out in experiment [7]: Collagen III, COL3A1 (gene 1281)
In words: BSK_hDFCGF_CollagenIII: BioMAP Diversity Plus: hDFCGF Assay for Collagen III Biomarker Activity (AID 2283056). To be noted: primary human foreskin fibroblasts; actives raise or lower the signal. The essentials: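 Response relative to DMSO, fitted in both directions, reflects ELISA-measured collagen III in human primary skin fibroblasts 24 h after compound addition.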

Read-out in experiment [8]: Epidermal growth factor receptor (EGFR), EGFR (gene 1956)
Description: BSK_hDFCGF_EGFR: BioMAP Diversity Plus: hDFCGF Assay for Epidermal growth factor receptor (EGFR) Biomarker Activity (AID 2283057). The conditions noted are these: primary human foreskin fibroblasts; actives raise or lower the signal. The essentials:
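Measured by ELISA: EGFR levels on primary human foreskin fibroblasts 24 h after chemical treatment, analysed relative to DMSO with bidirectional fitting.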

Read-out in experiment [9]: Interleukin-8 (IL8), CXCL8 (gene 3576)
In words: BSK_hDFCGF_IL8: BioMAP Diversity Plus: hDFCGF Assay for Interleukin-8 (IL8) Biomarker Activity (AID 2283058). To be noted: primary human foreskin fibroblasts; actives raise or lower the signal. The essentials: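 Fibroblast monolayers (human foreskin, hDFCGF) received test chemical for 24 h before ELISA detection of IL-8; either increases or decreases relative to DMSO count as activity.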

Experiment [10] can be described thus: BSK_hDFCGF_Proliferation: Cell Proliferation Assessment in the BioMAP Diversity Plus: hDFCGF Assay (AID 2283059).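 Further: curves fitted for both rise and fall of signal versus DMSO baseline.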 The conditions noted are these: primary human foreskin fibroblasts. In a few lines: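 This proliferation readout used SRB total-protein staining of human foreskin fibroblasts […], normalized to DMSO with bidirectional curve fitting.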

Take `N#Cc1c[nH]cc1-c1cccc2c1OC(F)(F)O2`: the outcome in [1], in experiment [3], in experiment [4], in experiment [5], in experiment [6] and in experiment [7] was inactive. For the same molecule, the result in [8] and in experiment [9] was inactive. For the same molecule, the AC50 in [2] is 22.7 µM (active).

On to `CC1(C)CON(Cc2ccccc2Cl)C1=O`, for which the result in [1], in experiment [2], in experiment [3], in experiment [4], in [5] and in experiment [6] was inactive. The result in experiment [7], in experiment [8], in [9] and in [10] was inactive.

Take `O=C1C2CC=CCC2C(=O)N1SC(Cl)(Cl)Cl` (stereo not drawn): the AC50 is 29.5 µM (active) in experiment [1]; 4.74 µM (active) in [2]; 6.95 µM (active) in experiment [4]; 32.2 µM (active) in experiment [5]; 22.5 µM (active) in experiment [6]; 6.44 µM (active) in experiment [7]. Besides, the AC50 in experiment [8] is 5.78 µM (active); in experiment [9], 12.1 µM (active); in [10], 1.85 µM (active). Moreover, in experiment [3], the outcome was inactive.

`O=C(Nc1ccccc1-c1ccc(Cl)cc1)c1cccnc1Cl`: the outcome in experiment [1], in [2], in experiment [3], in experiment [4], in [5] and in experiment [6] was inactive. The outcome in experiment [7], in [8], in experiment [9] and in [10] was inactive.

Consider `COC(=O)NS(=O)(=O)c1ccc(N)cc1`, for which the result in [1], in [2], in experiment [3], in experiment [4], in experiment [5] and in experiment [6] was inactive. In addition, the outcome in experiment [7], in experiment [8], in experiment [9] and in experiment [10] was inactive.

On to `CS(=O)(=O)c1cc(C(F)(F)F)ccc1C(=O)c1cnoc1C1CC1`, for which the result in experiment [1], in experiment [2], in experiment [3], in experiment [4], in experiment [5] and in experiment [6] was inactive. For the same molecule, the result in experiment [7], in [8], in experiment [9] and in experiment [10] was inactive.

As to `Nc1c(Cl)c(F)nc(OCC(=O)O)c1Cl`, the outcome in experiment [1], in experiment [2], in experiment [3], in experiment [4], in experiment [5] and in [6] was inactive. In addition, the outcome in experiment [7], in experiment [8], in experiment [9] and in [10] was inactive.

As for `Cc1ccc(N=CN(C)C=Nc2ccc(C)cc2C)c(C)c1`, the half-maximal activity concentration (AC50) in experiment [1] is 28.5 µM (active); in experiment [2], 31.6 µM (active); in experiment [4] it was 29.1 µM (active); in experiment [7] it was 13.3 µM (active); in experiment [9], 36.1 µM (active); in experiment [10], 14 µM (active). The outcome in [3], in experiment [5], in experiment [6] and in [8] was inactive.

With `CC(C)(C)C(=O)C(Oc1ccc(Cl)cc1)n1cncn1` (stereo not drawn), the result in experiment [1], in [2], in [3], in experiment [4], in experiment [5] and in [6] was inactive. The outcome in experiment [7], in experiment [8] and in experiment [9] was inactive.

Take `COC(=O)N(C(=O)N1CO[C@@]2(C(=O)OC)Cc3cc(Cl)ccc3C2=N1)c1ccc(OC(F)(F)F)cc1`: the result in experiment [1], in experiment [2], in experiment [3], in experiment [5], in [6] and in experiment [7] was inactive. The outcome in [8] and in experiment [9] was inactive. Besides, the AC50 in experiment [4] is 13.5 µM (active); in [10] it was 7.63 µM (active).

On to `CC(C)N1C(=O)N(c2ccccc2)CSC1=NC(C)(C)C`, for which the outcome in experiment [1], in [3], in [5], in experiment [6], in [8] and in experiment [9] was inactive. In addition, the AC50 in experiment [2] was 27.3 µM (active); in experiment [4], 15.7 µM (active); in [7] it was 26.7 µM (active); in experiment [10], 32 µM (active).

Consider `CCCCOCN(C(=O)CCl)c1c(CC)cccc1CC`, for which the half-maximal activity concentration (AC50) in experiment [1] is 31.4 µM (active); in experiment [2] it was 5.46 µM (active); in experiment [4], 24.6 µM (active); in experiment [5] it was 29.3 µM (active); in experiment [6], 24.2 µM (active); in experiment [7], 12.2 µM (active). Further, the half-maximal activity concentration (AC50) is 33.3 µM (active) in [8], 31.4 µM (active) in experiment [9] and 15.2 µM (active) in [10]. For the same molecule, the result in experiment [3] was inactive.

On to `Clc1nc(Cl)nc(Nc2ccccc2Cl)n1`, for which the outcome in experiment [1], in experiment [2], in experiment [3], in experiment [5], in [6] and in experiment [7] was inactive. The outcome in [8] and in experiment [9] was inactive. For the same molecule, the AC50 was 32 µM (active) in [4] and 27.8 µM (active) in [10].

With `CC(C)C1(C)N=C(c2ncccc2C(=O)O)NC1=O` (stereo not drawn), the result in experiment [1], in experiment [2], in [3], in [4], in experiment [5] and in [6] was inactive. Besides, the outcome in experiment [7], in experiment [8], in [9] and in [10] was inactive.

For `CCCC(=NOCC)C1=C(O)CC(CC(C)SCC)CC1=O` (stereo not drawn), the outcome in experiment [1], in [2], in [3], in experiment [4], in experiment [5] and in experiment [6] was inactive. In addition, the outcome in experiment [7], in [8], in experiment [9] and in experiment [10] was inactive.

As to `CCOP(=S)(OCC)Oc1nc(Cl)n(C(C)C)n1`, the result in [1], in [2], in [3], in experiment [5], in experiment [6] and in experiment [7] was inactive. The outcome in [8], in experiment [9] and in experiment [10] was inactive. The AC50 in experiment [4] is 26.7 µM (active).

In the case of `CNC(=O)Oc1cccc2ccccc12`, the outcome in experiment [1], in [2], in experiment [3], in experiment [4], in experiment [5] and in experiment [6] was inactive. The result in experiment [7], in [8] and in experiment [9] was inactive. Moreover, the AC50 in experiment [10] was 13.9 µM (active).

In the case of `COc1ccc(-c2ccccc2)cc1NNC(=O)OC(C)C`, the outcome in experiment [1], in experiment [2], in experiment [3], in experiment [4], in experiment [5] and in experiment [6] was inactive. Further, the result in experiment [7], in experiment [8], in [9] and in [10] was inactive.
